Screening data: PubChem BioAssay, Broad Institute
Tg IFNy HTS: inhibitors of Toxoplasma gondii growth with IFN-gamma; Toxoplasma gondii growth in IFN-gamma-treated host cells; active compounds read low; activity change, negative = inhibition, % (test concentration not listed); actives 3.8% (n = 69,000); in the data active = activity change below about -70%, passing the limit was not always enough;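 also: host cells are HeLa cells infected with Toxoplasma gondii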
Each line names hits and unclear results; the compound was inactive in the other large screens. The sample as a whole holds a higher share of hits than the screen did.

Cc1sc(-n2cccc2)c(C(=O)N2CCn3c(C(N)=O)cnc3C2)c1C	none
Cc1oc(-c2ccc(OC(C)C)cc2)nc1Cn1nnc(C(=O)Nc2cccc(Cl)c2C)c1C	Tg IFNy HTS -118.5
O=C(O)C1CC=CCC1C(=O)Nc1ccc(Cl)cc1 (centres undefined)	none
COc1ccc(S(=O)(=O)Nc2ccc3c(c2)C(=O)N([C@@H](C)CO)C[C@@H](C)[C@H](CN(C)C(=O)Nc2c(C)noc2C)OCCCC[C@@H](C)O3)cc1	none
O=c1[nH]c(=O)c2cc(S(=O)(=O)Nc3cccc(-c4ccc(F)cc4)c3)ccc2[nH]1	none
Cc1ccc(OCC(=O)N2CCC3(CC2)COc2ccccc2S(=O)(=O)N(C)C3)cc1	none
CCc1c(C)[nH]n2c(=O)cc(Cc3ccc(F)cc3)nc12	Tg IFNy HTS -103
O=C(NCCc1csc(-c2cccc(F)c2)n1)c1ccc(F)cc1	none
Cc1c(Cl)cccc1NC(=O)c1nc(Nc2ccccc2)c2ccccc2n1	none
c1cc(-c2cnn3cc(-c4ccc(OCCN5CCCCC5)cc4)cnc23)ccn1	Tg IFNy HTS -75
COC(=O)c1c(NCCCc2ccccc2)c2cc(F)ccc2[nH]c1=O	none
Cc1cc(C(=O)N2CCCC(c3ccc(Cc4ccc(Cl)cc4)cn3)C2)nc(N(C)C)n1 (centres undefined)	Tg IFNy HTS -90
COc1ccc(S(=O)(=O)Nc2ccc3c(c2)C(=O)N([C@@H](C)CO)C[C@@H](C)[C@H](CN(C)C(=O)Nc2c(C)noc2C)OCCCC[C@H](C)O3)cc1	none
CCCCCN(C)C(=O)c1ncn2c1CN(CC1CC1)S(=O)(=O)c1ccccc1-2	none
CCC(C(=O)NCc1ccccn1)n1c2ccccc2c2cnn(C)c(=O)c21 (centres undefined)	none
O=C(NCCc1csc(-c2ccc(F)cc2)n1)C(=O)Nc1ccccc1[N+](=O)[O-]	none
c1cc2c3c(c1)c1c(n3CCNC2)CCCC1	none
CC(C)c1nccc(C(=O)N[C@H]2C[C@H]3C(=O)N(C)CC(=O)N3C2)n1	none
CCOc1ccc(CNc2nc(-c3nnc(-c4ccc(F)cc4)o3)nc3ccccc23)cc1	none
CCc1noc(CC)c1C(=O)N1CCC(c2cc3ncccc3c(=O)[nH]2)C1 (centres undefined)	none
Cc1nccc(-c2cccc(-n3cnnc3)c2)n1	none
Cc1ccc(N=Nc2c(-c3ccccc3)[nH]n(C(N)=S)c2=O)cc1	Tg IFNy HTS -105.0
Fc1ccccc1CSc1nc(Nc2ccc3c(c2)OCO3)c2ccccc2n1	none
CN(C)Cc1ccc(C2CCCN2C(=O)COc2cccnc2)cc1 (centres undefined)	none
COc1ccc(CN(C)C[C@H]2OCCCC[C@H](C)Oc3ccc(NC(=O)C4CCCCC4)cc3C(=O)N([C@@H](C)CO)C[C@@H]2C)cc1	none
Cc1oncc1C(=O)N1CCCC2(CC(CN3CCCC3)CO2)C1 (centres undefined)	none
COc1ccc(-c2nc3c(s2)CN(S(=O)(=O)c2cccc(F)c2)CC3)cc1	none
CS(=O)(=O)CS(=O)(=O)Oc1ccc(Cl)cc1	none
Cc1oc(-c2ccc(C(=O)N(C)Cc3ccccc3)cc2)nc1CN1CCN(c2ccccc2)CC1	Tg IFNy HTS -94
CN(C)CCCN1c2ccccc2Sc2ccccc21	none
CCOc1cc(CNCC2CCNCC2)cc(Br)c1OCC	none
CCOc1ccc2oc(=O)cc(CN3CCN(Cc4nc(-c5ccccc5)oc4C)CC3)c2c1	none
CC(C)(C)c1nnc(NC(=O)C2CC(=O)N(CCc3c[nH]c4ccc(F)cc34)C2)s1 (centres undefined)	none
CCN(CCOc1ccccc1F)C(=O)c1ccoc1C	none
Cc1cnn(Cc2nc(-c3ccc(NC(=O)c4ccc(C#N)cc4)cc3)oc2C)c1	none
CS(=O)(=O)N1C[C@H]2COC[C@@]2(C(=O)NCc2ccccn2)C1	none
Cc1ccc2[nH]cc(CCN3CC(C(=O)NC4CCCCCCC4)CC3=O)c2c1 (centres undefined)	none
O=C(Nc1ccc(-c2nc(-c3ccccc3)co2)cc1)Nc1ccccc1Cl	none
CN(C)CCNC(=O)Cn1ncc2c(N3CCN(c4ccccn4)CC3)ncnc21	none
C[C@@H]1CCCCO[C@H](CN(C)C(=O)C2CCCCC2)[C@H](C)CN([C@H](C)CO)C(=O)c2cc(NS(=O)(=O)c3ccccc3)ccc2O1	Tg IFNy HTS -145
Cc1noc(C)c1CN1CCc2nnc(CO)n2CC1	none
COc1ccc2c(c1)OCC(Cc1ccc(OC)c(O)c1)C2=O (centres undefined)	Tg IFNy HTS -75
CCOc1cccc(C2c3[nH]c4ccccc4c3CCN2C(=O)c2cccc(C)c2)c1 (centres undefined)	Tg IFNy HTS -112
Cn1cccc1CNC1C2CC3CC(C2)CC1C3 (centres undefined)	none
O=C(C1CCCCC1)N1CCc2c([nH]c3ccccc23)C1c1ccc(F)cc1 (centres undefined)	Tg IFNy HTS -75
CCOc1ccccc1NC(=O)c1nnn(Cc2nc(-c3cccc(Cl)c3)oc2C)c1C	none
Cc1ccc(-c2cnc3ccccc3n2)cc1NC(=O)c1ccc(Br)o1	none
Cc1cc(C)cc(C(=O)NCCc2csc(-c3ccc(F)cc3)n2)c1	Tg IFNy HTS -82
COc1ccc2c(c1)OCC(Cc1ccc(OC)c(OC(C)=O)c1)C2=O (centres undefined)	Tg IFNy HTS -84
COc1cc(NC(=O)COc2nc(C)nc3ccccc23)cc(OC)c1	none
COc1ccc(CN2C[C@@H]3CCN(C(=O)c4ccno4)CC[C@H]3S2(=O)=O)cc1	none
Cc1ccccc1NC(=O)CC(=O)NCCc1ccccc1Cl	none
O=c1cc(O)c2ccccc2n1-c1ccccc1	none
CC1c2cccn2CCN1Cc1ccc(Sc2nncn2C)o1 (centres undefined)	none
O=C(Cn1ncc2c(N3CCCCCC3)ncnc21)NCc1cccc(Br)c1	none
CCc1ccc(C(=O)Nc2ccc(-c3nc(Cn4cc(C)cn4)c(C)o3)cc2)cc1	none
CCO[C@@H]1C[C@@H]2CN(C(=O)c3cccn3C)CCN2C1	none
Cc1c(C(=O)NCCS(=O)(=O)c2ccc(F)cc2)cccc1N1CCOCC1	none
C=CCN1C[C@H]2CN(Cc3ccccn3)CCC[C@@]2(C(=O)OCC)C1	none
CCc1ccc(CNC(=O)c2c(O)c3cccnc3n(-c3cccc(OC)c3)c2=O)cc1	none
CC(=O)[C@H]1CC[C@H]2[C@@H]3CCC4=CC(=O)CC[C@]4(C)[C@H]3CC[C@]12C	Tg IFNy HTS -88
CCOc1ccccc1NC(=O)c1cncc(NS(=O)(=O)c2ccc(C)cc2C)c1	none
COc1ccc(C#Cc2ccc3c(c2)[C@H]2[C@H](CCN2C(=O)Nc2ccc(C(F)(F)F)cc2)[C@H](CO)N3C)cc1	none
CCc1ccc(NC(=O)N2CCC3(CC2)c2cccn2-c2ccc(C)cc2N3CC)cc1	none
CCC(C)Nc1nc(-c2ccc(OC)cc2)nc2ccccc12 (centres undefined)	none
Cn1nccc1C(=O)C1CCN(C(=O)CN(CCc2ccccc2)S(C)(=O)=O)CC1	none
Cc1ccc(C)c(NC(=O)c2nc(Nc3ccccc3)c3ccccc3n2)c1	none
COc1ccccc1N1CCN(C(=O)Nc2ccc(F)cc2)CC1	none
COc1ccccc1NC(=O)c1nnn(Cc2nc(-c3ccccc3)oc2C)c1C	none
